TWEAK Fn14 block – blocks TWEAK-Fn14 interaction in a reporter cell assay. TWEAK-stimulated Fn14 reporter cells, luciferase luminescence, 8 h. inhibition, % at 10 µM. 360,000 tested, 2% active. AID 1159606; in the data active = inhibition above about 50%
TROY NFkB inh – blocks TROY-dependent signaling in reporter cells; Q293 LMP1-TROYcd NF-kB luciferase reporter, 4 h; inhibition, % at 10 µM; 360,000 tested, 0.98% active;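 active = compounds whose plate-normalised and pattern-corrected inhibition of the luciferase reporter signal at the single screening dose is 50% or more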
HIF-2a inh – blocks HIF-2a reporter activity; 786-0 RCC cells HIF-2a reporter, luciferase luminescence, overnight; inhibition, % at 18.8 µM; 360,000 tested, 0.72% active;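 active = inhibition of the luminescence signal of 40% or more relative to plate controls, in a single-dose primary screen at 18.75 µM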
CF NFkB block – blocks PAF-induced NF-kB reporter in cystic fibrosis cells. KKLEB NF-kB-GFP reporter, GFP fluorescence overnight. inhibition, % at 5 µM. 360,000 tested, 0.86% active. AID 588850;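 active = at least 50% inhibition at 5 µM, scaled per plate between neutral and stimulator controls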;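 note: PAF is a Pseudomonas aeruginosa culture filtrate used as stimulus; plate controls were PAF-stimulated DMSO wells for no effect and unstimulated DMSO wells for full effect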
KKLEB cytotox – CF airway cell cytotoxicity counter-screen; KKLEB CF airway cells viability, ATPlite luminescence, overnight; stronger effect = lower value; cells stimulated with P. aeruginosa culture filtrate; activity change (cytotoxicity), % at 5 µM; 360,000 tested, 0.36% active; AID 602141;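 active = corrected activity change at or below -50% at 5 µM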
Peg3 promoter – inhibitors of Peg3 promoter | HeLa PEG-Prom luciferase reporter, luminescence, overnight | inhibition, % at 20 µM | 360,000 tested, 1.7% active | AID 588405;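 active = inhibition of at least 50% at 20 µM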
Numbers without * were called inactive; . = no result shown; ! = a repeat was not active. Sampled rows, rich in hits. Any-hit rate of the full collection: about 4%.

SMILES	TWEAK Fn14 block	TROY NFkB inh	HIF-2a inh	CF NFkB block	KKLEB cytotox	Peg3 promoter
O=C(CSc1nc2ccccc2c(=O)n1Cc1ccco1)c1ccccc1	51.5*	14.6	-133.2	-12.5	-2.7	-29.8
O=c1c2cc(N3CCOCC3)ccc2[nH]c(=S)n1CCCN1CCCC1	-18.9	-9.7	15.9	-9.3	-1.6	3.7
O=C(N/N=C\c1cn(-c2ccccc2)nc1-c1ccccc1)c1ccc(Br)o1	54.7*	25.2	-85.1	-4.2	-3.1	-25.7
O=C(NCC1CCCO1)c1cc2ccccc2nc1Cl (stereo not given)	21.9	-6.0	-41.2	0.5	-0.1	-12.6
CC(C)c1cccc(C(C)C)c1NC(=O)CN1C(=O)NC2(CCCCCCC2)C1=O	1.1	-1.9	-6.3	25.8	-4.8	-9.7
O=C(Cc1cccs1)NCC1CCCO1 (stereo not given)	51.0*	7.9	28.8	-16.2	6.5	5.0
O=C(OCc1ccccc1)c1ccc(NCc2cc(O)ccc2O)cc1	107.1*	58.1*	77.8*	81.3*	-55.8*	92.1*
CCNC(=O)C1(C)CCCN(Cc2cc3ccccc3o2)C1 (stereo not given)	14.9	-1.7	5.3	34.4	-17.4	9.6
CN(C)CCCN(C(=O)c1cc(-c2cccs2)nc2ccccc12)c1nc2ccc(F)cc2s1	-14.0	2.3	-12.7	43.2	-33.8	111.6*
CCc1ccc(N=C2NC(=O)/C(=C/c3cc(OC)c(O)c(OC)c3)S2)cc1	18.7	19.9	16.1	-2.0	1.9	24.1
C/C(=N\OC(=O)c1ccc(Br)cc1)c1ccccn1	25.7	-38.6	-23.0	-4.7	5.3	-101.9
C=C1C(=O)[C@]23C[C@H]1CCC2[C@@]1(C)C(C[C@@H]3O)[C@](C)(C(=O)O)C[C@H](O)[C@@H]1O (stereo not given in full)	-9.3	-29.0	7.9	-12.0	15.9	-0.8
O=C(NCCN1CCOCC1)c1ccc2c(c1)N(Cc1cccc(F)c1)C(=O)c1ccccc1S2	19.0	5.1	26.0	19.2	-2.7	18.5
CC(=O)Nc1cc([N+](=O)[O-])ccc1OCc1ccccc1	10.5	-8.4	-43.6	7.1	10.6	5.0
COC(=O)C1=C(C)NC(=O)NC1c1ccc(OC)c(OC)c1 (stereo not given)	-5.0	15.1	4.8	3.0	-29.2	2.5
COc1ccc(NC(=O)N2CCCc3ccccc32)c(OC)c1	50.8*	69.8*	-22.7	2.5	-11.5	-0.1
O=C(NC(NNc1ccc([N+](=O)[O-])cc1)(C(F)(F)F)C(F)(F)F)c1ccccc1Cl	-2.4	9.8	-6.1	-21.9	-8.7	4.2
Cc1ccc(-c2nn(-c3ccccc3)cc2/C=N/NC(=O)c2ccc(Br)o2)cc1	35.0	9.8	-95.0	-14.0	9.1	-122.0
Cc1ccc(Cl)cc1N1CCN(C(=O)CSc2nnc3n2C(C)(C)Cc2ccccc2-3)CC1	95.9*	72.4*	10.3	22.9	-8.2	21.4
CC(C)NC(=S)n1cc(C(=O)c2cc(Cl)cc(Cl)c2O)cn1	38.7	28.7	15.0	14.6	3.3	9.5
Cc1nn(-c2ccccc2)c(Cl)c1/C=N/NC(N)=O	-25.6	-47.0	-88.0	-8.2	-12.9	-22.5
CCc1nnc(NS(=O)(=O)c2ccc(NC(=O)CCC(=O)OC)cc2)s1	4.8	21.2	14.6	4.1	-12.0	4.4
CCn1nnnc1SCC(=O)N1c2ccccc2Sc2ccccc21	63.2*	34.7	11.4	14.3	-4.1	8.9
COc1ccc(-n2c(C)cc(C(=O)COC(=O)c3cc(NC(=O)c4cccs4)c(OC)c(OC)c3)c2C)cc1	1.4	-13.0	1.4	-21.8	17.0	2.2
COc1ccccc1-c1nc(SCC(=O)N2CCC(C(N)=O)CC2)n[nH]1	4.3	0.1	14.2	-11.7	8.5	1.9
SMILES	TWEAK Fn14 block	TROY NFkB inh	HIF-2a inh	CF NFkB block	KKLEB cytotox	Peg3 promoter
Cc1c(CCOC(=O)CC23CC4CC(CC(C4)C2)C3)sc[n+]1CC(=O)c1ccccc1	12.4	13.5	2.1	17.1	-19.1	61.5*
CCC(=O)Nc1ccc(SC#N)cc1C	6.5	8.7	24.7	-11.3	-1.3	7.4
O=S(=O)(c1cccc(NC(=S)N2CCN(c3cccc(Cl)c3)CC2)c1)C(F)F	83.0*	25.6	-34.6	17.4	-9.8	14.9
CC(C)(C)C1=CC(O)(c2ccccc2)C=C(C(C)(C)C)C1=O	9.2	-8.8	20.2	20.1	4.6	78.1*
Cc1ccc(Sc2ncccc2[N+](=O)[O-])cc1	3.6	1.8	-8.2	2.6	-4.1	-7.6
CN(C)CCCN=c1cc(-c2ccccc2)oc2ccc(Cl)cc12	-22.1	-77.8	-250.9	-19.6	-3.7	99.7*
CCN(CC)CCCNC1=C(Cl)C(=O)c2ccccc2C1=O	19.5	26.6	83.8*	64.7*	-2.2	18.3
Cn1c(=O)c2c(nc(NCc3ccc4c(c3)OCO4)n2Cc2ccc(F)cc2)n(C)c1=O	18.7	34.0	18.0	3.4	-5.7	55.9*
N#CC1=C(N)N(c2ccc(Oc3ccccc3)cc2)C(=O)C1	88.1*	.	-40.7	-14.6	4.1	-7.3
COc1ccc(C(=O)N(C)CC2CCN(CCc3cccc(C(F)(F)F)c3)CC2)cc1C	-1.0	13.2	7.9	-6.0	-2.6	11.7
O=C(O/N=C\c1ccc(N2CCCCC2)c([N+](=O)[O-])c1)c1c(F)cccc1F	78.0*	.	-43.3	14.1	-4.0	-29.3
O=C(Nc1ccccc1)c1cn2ccccc2n1	89.5*	44.6	-11.1	-3.5	-7.7	-36.3
COc1ccc(-c2nnn(Cc3ccccc3)n2)cc1OC	5.7	-12.4	-70.8	-10.7	-6.0	-27.7
COc1ccc(-c2nn(-c3ccccc3)cc2/C=N/NC(=O)c2cccc(S(=O)(=O)Nc3ccccc3Cl)c2)cc1	56.2*	16.3	-85.9	-11.6	-16.4	-182.0
COc1ccc2oc(C(=O)Nc3ccc(C)cn3)c(C)c2c1	11.3	-47.4	-189.6	1.8	-14.8	-307.7
Cc1ccc(C(C#N)c2ccc3c(C(F)(F)F)cc(C(F)(F)F)nc3n2)cc1 (stereo not given)	50.3*	45.0	6.8	27.4	-11.0	28.1
Cc1nnc(N/N=C/c2ccc([N+](=O)[O-])cc2)n1N	-12.3	55.4*	0.6	-8.5	6.3	2.1
CN1CCN(c2ccc(Nc3ccnc4cc(Cl)ccc34)cc2)CC1	1.5	-10.5	0.5	-48.8	-5.5	60.7*
Cc1ccc(NC(=O)Cn2c(O)c(N=NC(=O)c3cc4ccccc4cc3O)c3ccccc32)cc1	-89.6	-34.2	-46.4	20.5	-35.1	96.6*
Cn1c(COc2ccccc2O)[n+](C)c2ccccc21	11.3	-4.3	7.3	-7.3	-10.4	-3.4
COC(=O)c1ccc(CN(c2ccccn2)S(=O)(=O)c2ccccc2)cc1	13.8	-8.6	6.3	7.1	-8.4	8.2
Cc1cc(Oc2nc3c(C)cccn3c(=O)c2/C=C(\C#N)S(=O)(=O)c2ccccc2)ccc1Cl	11.2	0.4	21.3	26.4	-9.1	67.8*
O=C1OC(c2ccc3ccccc3c2O)(c2ccc3ccccc3c2O)c2ccccc21	95.4*	66.2*	-94.0	18.1	34.0	-78.5
O=[N+]([O-])c1ccccc1/C=C/C=N/Nc1nc(N2CCCCC2)nc(N2CCCCC2)n1	13.8	4.0	1.2	-6.0	9.0	18.0
